The values that follow come from PubChem BioAssay AID652175 (National Center for Advancing Translational Sciences (NCATS), 2013).

Records with an inconclusive call do not appear. Unmarked numbers belong to inactive results. Calls of active or inactive are those of the source. The call rests on the fitted dose curve; in most records, active means well fitted inhibition curve with a large enough effect; inconclusive means small, poorly fitted or top-dose-only effect; inactive means no such curve, though single readings can be large or run the other way.

This test in a line: qHTS Assay for Lipid Storage Modulators: S3 Assay against Probe and Analogs. The note with it: Drosophila S3 cells, BODIPY lipid droplet fluorescence, 18-24 h, oleic acid added to induce droplets; series mostly up to 46.1 µM; activity, negative = lipid storage inhibition: at the top concentration. The text has this:
Storing lipids as a reservoir for energy or the anabolism of elementary metabolites is a common feature of probably all cells and is conserved from bacteria to humans. The universal cellular lipid storage organelle is the so-called lipid storage droplet (LD). Although ubiquitous, LDs share a simple structure composed of a hydrophobic core that harbors the storage lipids, which is shielded by a droplet-specific phospholipid monolayer to which proteins are attached. The current model of LD biogenesis involves an incorporation of the lipid core into the membrane leaflets of the endoplasmic reticulum (ER) followed by a subsequent budding-like maturation of a LD, which ultimately pinches off. Once released, LD volume can increase by localized lipogenesis or fusion of existing droplets. Storage lipids are re-mobilized enzymatically by lipase activity. Lipase regulation in the adipocyte is heavily studied and involves multiple components including catecholamine signaling, the LD-associated proteins Perilipin and comparative gene identification-58 (CGI-58) and at least two lipases named hormone sensitive lipase (HSL) and adipocyte triglyceride lipase (ATGL). LD regulation outside of the adipocyte is poorly understood and only few components are known. However, there is an urgent need to learn more about ectopic fat depots as mislocalized storage of lipids, for example in the liver or muscle, is an eminent health problem associated with insulin resistance or the metabolic syndrome. We developed a laser-scanning cytometer assay to enable 1,536-well screening and combined the results of the small molecules screen with an RNAi database based on lipid storage. In this assay we tested analogs of the probe against the original qHTS assay, which involved drosophila melanogaster cells (S3), to see if these small molecules could disrupt lipid storage. NIH Molecular Libraries Probe Production Centers Network [MLPCN] NIH Chemical Genomics Center [NCGC] MLPCN Grant: MH085686 Assay Submitter (PI): Mathias Beller, Max-Planck-Institut fur Biophysikalische Chemie
qHTS was performed with embryonic Drosophila S3 cells (Bloomington Drosophila Genomics Resource Center [DGRC]). We dispensed 4 uL of cells at 1.25 x 10^6 cells/mL into LoBase Aurora COC 1,536-well plates (black walled, clear bottom) with a bottle-valve solenoid-based dispenser (Aurora) to obtain 5,000 cells/well. Triacsin C (Sigma-Aldrich T-4540), an inhibitor of long-chain fatty acyl CoA synthetase that blocks synthesis of triglycerides, was used as a positive control for lipid under-storage. A total of 23 nL of compounds dissolved in DMSO at different concentrations were transferred to the assay plates using a Kalypsys pin tool equipped with a 1,536-pin array containing 10-nL slotted pins (FP1S10, 0.457-mm diameter, 50.8 mm long; V&P Scientific). The final DMSO concentration was 0.46%. One microliter of oleic acid at 400 uM (Calbiochem, #4954) was added to induce lipid droplet formation in the cells, and the plates were lidded with stainless steel rubber gasket lined lids containing pinholes. After 18-24 h incubation at 25 0C and 95% humidity, 4 uL of the BODIPY lipid dye 493/503 (1:2000, Molecular Probes) and the Cell Tracker Red CMTPX dye (Life Technologies, # 34552) were added to the wells to stain lipid droplets and enumerate cell number, respectively. Fluorescence was detected by excitation of the fluorophores with a 488-nm laser on an Acumen Explorer (TTP Lab Tech). The total intensity in channel 1 (500-530 nm) reflected lipid droplet accumulation. Cells were detected using channel 3 (575-640 nm) with 5-um width and 100-um depth filters. The ratio of the total intensity in PMT channel 1 over total intensity of channel 3 was also calculated. Percent activity was computed relative to an internal control (100% inhibited lipid droplet deposition due to the presence of 20 uM Triacsin C), which was added to 32 wells/plate.
Regarding `CCOc1ccc(CCNC(=O)c2cc3ccccc3n2CCN2CCOCC2)cc1OCC`, the “activity, negative = lipid storage inhibition” value was -100%.
Still for that read-out and setting: next, `CCOc1ccc(CCNC(=O)c2cc3cnccc3n2Cc2cccc(C)n2)cc1OCC`: -27.6%.
`CCOc1ccc(CCNC(=O)c2cc3sccc3n2CCN(C)C)cc1OCC`: the Potency was 2.35 µM (active).
`CCOc1ccc(CCNC(=O)c2ccccc2)cc1OCC`: the “activity, negative = lipid storage inhibition” value is 33.3%.
On to `CCOc1ccc(CCNC(=O)c2cc3ccccc3n2Cc2cccc(C)c2)cc1OCC`, for which the Potency is 0.0033 µM (active).
`CCOc1ccc(CCNC(=O)c2cc3ccncc3n2Cc2cccc(C)n2)cc1OCC`: the “activity, negative = lipid storage inhibition” value was -100%.
On to `CCOc1ccc(CCNC(=O)c2cc3ccccc3n2Cc2ccccn2)cc1OCC`, for which the Potency was 0.118 µM (active).
Same read-out and setting: next, `CCOc1ccc(CCNC(=O)c2cc3ccccc3n2Cc2cccc(C)n2)cc1OCC`: 0.0132 µM (active).
With `CCOc1ccc(CCNC(=O)c2ccc(Oc3ccccc3)cc2)cc1OCC`, the “activity, negative = lipid storage inhibition” value is 43.3% [at 38.8 µM].
Regarding `CCOc1ccc(CCNC(=O)c2cc3sccc3n2Cc2ccc(F)cc2F)cc1OCC`, the Potency is 0.0166 µM (active).
Turning to `CCOc1ccc(CCNC(=O)c2ccc(C(=O)c3ccccc3)cc2)cc1OCC`, the “activity, negative = lipid storage inhibition” value was 46.7%.
